Data reported in PubChem BioAssay (NCI).
Compounds without any hit were thinned out: in the full panel of roughly 83,000, 20% have a hit.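 Cells were grown in 96-well plates and exposed to the test compound at a single concentration for 48 hours; results are reported as percent growth, with values below 10 considered active.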 Values without a mark were called inactive. Calls of active or inactive are those of the source.

Key:
Assay in all cases: NCI-60 one-dose screen, 48 h (100 = growth as untreated, 0 = no growth, -100 = all killed)
[1] = system: RPMI-8226 leukemia; settings: 10 µM unless noted
[2] = system: OVCAR-8 ovarian; settings: 10 µM unless noted
[3] = system: OVCAR-5 ovarian; settings: 10 µM unless noted
[4] = system: OVCAR-4 ovarian; settings: 10 µM unless noted
[5] = system: SK-OV-3 ovarian; settings: 10 µM unless noted
[6] = system: IGROV1 ovarian; settings: 10 µM unless noted
[7] = system: OVCAR-3 ovarian; settings: 10 µM unless noted
[8] = system: HS 578T breast; settings: 10 µM unless noted
[9] = system: NCI/ADR-RES ovarian; settings: 10 µM unless noted
[10] = system: T-47D breast; settings: 10 µM unless noted
[11] = system: BT-549 breast; settings: 10 µM unless noted
[12] = system: MDA-MB-435 melanoma; settings: 10 µM unless noted
[13] = system: SW-620 colon; settings: 10 µM unless noted
[14] = system: MCF7 breast; settings: 10 µM
[15] = system: HCT-116 colon; settings: 10 µM unless noted
[16] = system: HCC-2998 colon; settings: 10 µM unless noted
[17] = system: KM12 colon; settings: 10 µM unless noted

Structure (SMILES)	growth [1]	growth [2]	growth [3]	growth [4]	growth [5]	growth [6]	growth [7]	growth [8]	growth [9]	growth [10]	growth [11]	growth [12]	growth [13]	growth [14]	growth [15]	growth [16]	growth [17]
CCN1C(=O)N(CC)C2Nn3c(s/c(=C4\C(=O)N(C(C)C)c5ccccc54)c3=O)=NC21 (stereo unspecified)	23.3%	39.9%	64%	35.2%	35.5%	49.5%	19.4%	60.1%	7.07% (active)	27.9%	27.7%	1.02% (active)	32.4%	9% (active)	6.5% (active)	34.6%	28.5%
Cc1ccc(OCCCCCCNCCO)c(C)c1	9.43% (active)	-10% (active)	35.9%	16.8%	16.8%	-4.59% (active)	24%	18.5%	8.9% (active)	5.9% (active)	27.6%	15.2%	18.1%	9.1% (active)	19.1%	-6.64% (active)	15.1%
COc1ccc(-c2cn[nH]c2-c2ccc(OC)c(O)c2)cc1	77.5%	88.4%	99.1%	90.2%	86.8%	77.2%	81.1%	75.9%	49.2%	73.6%	74.1%	3.35% (active)	38%	35.4%	61.4%	85.8%	44.8%
CC1=C(C(=O)OCC2CCN(C(=O)OC(C)(C)C)CC2)[C@H](c2cccc(C#N)c2)C2=C(CC(C)(C)CC2=O)N1	41.5%	46.9%	75.9%	61.7%	84%	47.8%	58.3%	61.7%	50.6%	69.8%	65%	50.3%	37.2%	40.8%	26.9%	70.8%	42.4%
COc1c2ccoc2c(/C=C/C=O)c2oc(-c3ccccc3)cc(=O)c12	28%	26.1%	106%	57.8%	96.3%	80.5%	57.7%	74.8%	32.4%	47%	41.2%	64.6%	10%	31.5%	-56.6% (active)	104%	91.4%
CCCCCCn1c(=N)n(CC(O)COc2cccc(C)c2)c2ccccc21 (stereo unspecified)	-24.8% (active)	-67.1% (active)	-7.84% (active)	-31.9% (active)	37.3%	-58.1% (active)	23.3%	-5.09% (active)	-2.54% (active)	52.6%	36.6%	-77.3% (active)	-65.9% (active)	-51.6% (active)	-33.8% (active)	-87.1% (active)	-43.8% (active)
CCC1=C[C@@H]2CN(C1)Cc1c([nH]c3ccccc13)[C@@](C(=O)OC)(c1cc3c(cc1OC)N(C)[C@H]1[C@@](O)(C(=O)OC)[C@H](OC(C)=O)[C@]4(CC)[C@@H]5C[C@@H]5CN5CC[C@]31[C@@H]54)C2	-20.3% (active)	14.5%	44.6%	14.6%	-24% (active)	1.74% (active)	-25.8% (active)	-5.73% (active)	1.35% (active)	72%	12.8%	-57.7% (active)	26.1%	3.46% (active)	6.72% (active)	-13.1% (active)	5.74% (active)
Cc1c(-c2noc(-c3ccc([N+](=O)[O-])cc3)n2)no[n+]1[O-]	93.3%	107%	104%	102%	111%	89.4%	94.4%	104%	96.2%	104%	95.7%	106%	97.5%	55.2%	87.5%	102%	92.2%
O=C(N/N=C/c1ccccc1O)C(=O)Nc1ccc(F)cc1	52.2%	38.7%	64.8%	27.2%	59.1%	53%	27.7%	74.6%	18.1%	52.6%	59.3%	59.3%	44.5%	20.9%	37.6%	38.8%	42.3%
CN(C)CCCNCc1ccc(-c2ccc(F)c(Cl)c2)o1	-26.3% (active)	59.3%	65.3%	59.6%	73.1%	31.6%	34.3%	57.6%	53.8%	23.2%	76.6%	-41.6% (active)	-45% (active)	-33% (active)	12.3%	-90.2% (active)	-19.9% (active)
COc1cc(-c2c3c(cn2S(=O)(=O)c2ccccc2)-c2nc(N)sc2CC3)cc(OC)c1OC	25.3%	32.7%	43.4%	56%	12.6%	31.6%	-43.5% (active)	23%	14.9%	44%	48.5%	-32.1% (active)	25.6%	18.5%	24%	45.5%	28.5%
CCCCNc1nc(NC(C)(C)C)nc(NC(C)(C)C)n1	17.7%	59.5%	62%	55.2%	81.9%	51.3%	54.2%	67.7%	53.3%	45.3%	79.9%	72%	52.3%	56%	30.8%	74.3%	63.8%
COC(=O)C1(C)COP(=O)(Nc2ccc(OC)cc2)OC1 (stereo unspecified)	97.7%	101%	108%	108%	108%	108%	107%	106%	99.5%	93.1%	98.4%	105%	108%	99.5%	95.3%	94.1%	103%
Oc1[nH]c2ccccc2c1N=Nc1nnc2n1N=C(c1ccccc1)CS2	92.8%	59.1%	101%	59.6%	89.8%	97.5%	88.4%	72%	105%	64.3%	72.8%	93.8%	106%	71.9%	86.4%	81.3%	95.2%
CCCC(=O)CC(C)=O.CCCC(=O)CC(C)=O.[Cu]	102%	93.1%	117%	113%	77.3%	103%	116%	110%	101%	77.1%	111%	109%	106%	92.4%	95.9%	102%	102%
O=NN(Cc1cccnc1)C(=O)NC1CCCCC1	95.3%	104%	97.4%	104%	113%	113%	114%	118%	105%	98.1%	112%	108%	107%	92.9%	104%	107%	109%
OC(c1ccccc1)c1nnc(SCc2ccccc2)n1Cc1ccccc1 (stereo unspecified)	72.5%	98.8%	92.8%	81.6%	90%	93.7%	103%	94%	92.8%	85.2%	88.4%	97.8%	105%	92.9%	92.2%	111%	108%
COc1cc2nc(-c3cnc(N(C)C)nc3)nc(NC3CCN(Cc4ccccc4)CC3)c2cc1OC	-50.5% (active)	-42.9% (active)	-94.8% (active)	-93.5% (active)	-68% (active)	-76.4% (active)	-85.1% (active)	-47% (active)	-54.1% (active)	-46.6% (active)	-1.66% (active)	-83.6% (active)	-56.3% (active)	-65.5% (active)	-80.6% (active)	-92.7% (active)	-60.9% (active)
